# Bioassay records (PubChem BioAssay)
# HIF-2a block = HIF-2a reporter inhibitors, primary screen, luminescence, 786-0 RCC cells. AID 624352, 2012. actives 0.72% (n = 360,000). inhibition, % at 18.8 µM. 786-0 RCC cells HIF-2a reporter, luciferase luminescence, overnight;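 active = inhibition of the luminescence signal of 40% or more relative to plate controls, in a single-dose primary screen at 18.75 µM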
# PPC-1+TRAIL kill = compounds killing PPC-1 cancer cells with TRAIL present, primary screen, TRAIL potentiator project, ATPLite luminescence, uHTS | cell killing (% activity), % at 4 µM or 5 µM | actives 0.41% (n = 220,000) | PPC-1 cells + TRAIL, ATPLite viability luminescence;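 active = cell killing above 50% in the first pass at 4 µM, then a duplicate retest at 5 µM averaging 50% or more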;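 note: plate controls were cells with TRAIL plus DMSO for no effect and medium-only wells lacking cells for full effect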
# CF NFkB block = inhibitors of PAF-induced NF-kB signaling, primary screen, cell-based, GFP fluorescence, uHTS; KKLEB NF-kB-GFP reporter, GFP fluorescence overnight; actives 0.86% (n = 360,000); inhibition, % at 5 µM;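 active = at least 50% inhibition at 5 µM, scaled per plate between neutral and stimulator controls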;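 note: PAF is a Pseudomonas aeruginosa culture filtrate used as stimulus; plate controls were PAF-stimulated DMSO wells for no effect and unstimulated DMSO wells for full effect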
# KKLEB cytotox = cytotoxicity in KKLEB CF airway cells, primary screen, cytotoxicity control for CF NF-kB inhibitor project, cell-based, uHTS, fluorescence assay plates | KKLEB CF airway cells viability, ATPlite luminescence, overnight; stronger effect = lower value; cells stimulated with P. aeruginosa culture filtrate | activity change (cytotoxicity), % at 5 µM | actives 0.36% (n = 360,000) | AID 602141, 2011;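 active = corrected activity change at or below -50% at 5 µM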
# TRAIL sens C8 = viability loss with TRAIL in NB7+C8 cells, primary screen, TRAIL sensitizer project, cell-based, ATPlite luminescence | inhibition (viability loss, TRAIL sensitization), % at 10 µM | actives 1% (n = 360,000);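 active = compounds causing at least 50% loss of cell viability in the single-dose screen, relative to plate controls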
# Peg3 prom inh-1 = Peg3 promoter-driven luciferase inhibitors, primary screen, cell-based, HeLa, luciferase luminescence; HeLa PEG-Prom luciferase reporter, overnight; inhibition, % at 20 µM; actives 1.7% (n = 360,000); AID 588405, 2011;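 active = inhibition of at least 50% at 20 µM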
# Peg3 prom inh-2 = Peg3 promoter reporter inhibitors, retest, confirmation, cell-based, HeLa, luciferase reporter, single concentration | shares compounds with Peg3 prom inh-1 | HeLa PEG-Prom luciferase reporter, luminescence, overnight | inhibition, % at 20 µM | actives 84% (n = 1,300);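 active = at 20 µM dose, 40% or more inhibition averaged across four replicates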
# Active calls of the source: *; · = no result shown. Shown are actives, neighbours in structure and some others; about 3.1% of the full set was active somewhere.
SMILES,HIF-2a block,PPC-1+TRAIL kill,CF NFkB block,KKLEB cytotox,TRAIL sens C8,Peg3 prom inh-1,Peg3 prom inh-2
COc1ccc(Cl)cc1CC1(C)C(=O)Nc2ccc(-c3ccccc3OC)cc21 (configuration not stated),-2,·,17,3,-5,18,·
COc1ccc(N(C(=O)c2ccco2)C(C(=O)NC2CCCCC2)c2cccs2)cc1OC (configuration not stated),13,-15,0,-9,8,11,·
CCCCCCCNC(=O)C1(CC2CC(c3ccccc3)=NO2)CCNCC1 (configuration not stated),-11,·,10,-5,-3,94*,79*
CC(C)C1C(=O)N(Cc2cn(Cc3ccco3)nn2)CCS(=O)(=O)N1Cc1ccc(-c2ccccc2)cc1 (configuration not stated),-19,·,32,5,24,-8,·
CCOc1ccccc1N1CCN(CC(=O)N(C)CC(=O)Nc2ccccc2CC)CC1,5,·,2,-2,-12,6,·
[O-][N+](=Cc1c(Cl)cccc1Cl)CC1(O)CCCCC1,8,·,-22,10,-1,0,·
CN(C)S(=O)(=O)c1ccc(-c2csc(N/N=C/c3ccc(O)cc3)n2)cc1,23,-4,82*,-9,85*,96*,98*
O=C(CN1C(=O)c2ccccc2S1(=O)=O)NC1CCCC1,-20,-3,10,-11,-5,2,·
COc1cccc(/C=N/NC(=O)c2c(-c3ccccc3)noc2C)c1O,-7,31,7,-11,1,55*,56*
COC(=O)CCC(NS(=O)(=O)OCC(Cl)(Cl)Cl)c1ccccc1 (configuration not stated),14,·,3,0,4,-7,·
COc1cc(OC)cc(-c2c(-c3cccs3)c3cc(-c4ccc(N(C)C)nc4)ccc3n2C)c1,9,·,17,-10,0,52*,25
CCN(CC)c1ccc2nc3ccc(N)cc3[n+](-c3ccccc3)c2c1,1,·,-18,-8,47,89*,72*
[O-]C(=C(C(=S)Nc1cccc2ccccc12)[n+]1ccccc1)c1ccc2c(c1)OCCO2,72*,·,-21,15,-2,54*,21
Cc1cc(C)c2sc(N(CCCN(C)C)C(=O)c3ccc(S(=O)(=O)N4CCCc5ccccc54)cc3)nc2c1,-22,·,26,-27,74*,102*,99*
COCC(=O)N1CCC(Oc2ccc(C(=O)NCCc3ncccc3C)cc2)CC1,-6,·,0,31,0,22,·
COc1ccc(CCNC(=O)c2cc3c(=O)n4ccccc4nc3n(C3CCCCC3)c2=N)cc1,7,·,22,-29,18,88*,54*
Cc1cccc(CN2C(=O)[C@H]3Cc4c([nH]c5ccccc45)C(C)(C)N3C2=O)c1,24,·,-11,-1,-6,60*,49*
COc1ccc(C2NCCc3c2[nH]c2ccccc32)cc1COc1ccc(F)cc1 (configuration not stated),7,23,33,-28,0,97*,98*
CCOC(=O)c1cnc2ccc(C(=O)OC)cc2c1Nc1ccc(C(=O)O)cc1,12,15,7,-2,0,10,·
CCOC(=O)N1CCN(CC(=O)Nc2nc3ccccc3s2)CC1,10,·,13,-4,-23,17,·
CCNc1nc(N)nc(-c2cc(Cl)ccc2O)n1,-185,42,88*,-49,47,101*,-23
COc1ccc(-c2csc(NC(=O)C3COc4ccccc4O3)n2)cc1OC (configuration not stated),-3,18,28,-16,1,66*,40
Cc1nc(N2CCN(c3ccccn3)CC2)c2c(C)c(C(=O)Nc3ccccc3F)sc2n1,-12,18,47,-35,5,73*,66*
